# Data published in PubChem BioAssay AID2391 (Southern Research Specialized Biocontainment Screening …, 2010).
# Out of some 310,000 compounds screened, about 410 (0.13%) were called active. Another 2% or so got no clear call; they are omitted. These entries were drawn from the full list. Results with a measured potency or affinity are listed apart. Values without a mark were called inactive. The rule behind the calls is not given here.
# Experiment: inhibition of RSV-induced cytopathic effect – HEp-2 cells, primary 10 µM value included (AID 2391)
# Conditions: at 10 µM, hits give high values
row,SMILES,CPE inhibition
1,CCOc1ccc(Br)cc1S(=O)(=O)Nc1ccc(C(=O)OCC(=O)Nc2ccc(C#N)cc2)cc1,2.94%
2,O=C(NC1CCN(S(=O)(=O)c2cccc(Cl)c2)CC1)C1CCCCC1,1.22%
3,CCOc1ccc(S(=O)(=O)NCCC(=O)Nc2nnc(C)s2)cc1,1.74%
4,CCCOc1ccc(N2C(=O)CC(N(Cc3ccccc3)N=O)C2=O)cc1 (configuration not stated),-0.02%
5,CCCOc1ccc(N2C(=O)CC(N(CCc3ccc(OC)cc3)C(=O)c3ccccc3)C2=O)cc1 (configuration not stated),3.8%
6,N#C/C(=C\c1ccccc1O)C(=O)Nc1ccccn1,9.95%
7,Cc1cc([N+](=O)[O-])cc(C)c1OCC(=O)N/N=C/c1ccc(OC(=O)c2ccccc2)cc1,10.1%
8,COc1cc(/C=N/NC(=O)COc2c(C)cc([N+](=O)[O-])cc2C)ccc1OC(=O)c1ccccc1Br,5.39%
9,Cc1ccc(-n2c(=O)c3c4c(sc3n(Cc3cc(=O)n5ccccc5n3)c2=O)CCC4)cc1C,9.89%
10,O=c1c2sccc2nc(SCc2cc(=O)n3ccccc3n2)n1Cc1ccccn1,0.36%
11,Cc1ccc(-n2c(=O)c3c(C)c(C)sc3n(Cc3cc(=O)n4ccccc4n3)c2=O)cc1C,11.6%
12,COc1cc(-n2c(=O)c3ccccc3n(Cc3cc(=O)n4ccccc4n3)c2=O)cc(OC)c1OC,2%
13,Cc1sc2c(c1C)c(=O)n(-c1ccc(Cl)cc1)c(=O)n2Cc1cc(=O)n2ccccc2n1,8.46%
14,CCOc1ccc(-n2c(=O)c3sccc3n(Cc3ccc(C)cc3)c2=O)cc1,2.63%
15,Cc1sc2ncnc(N3CCC(C(=O)Nc4ccc(Br)cc4Br)CC3)c2c1C,10.1%
16,CCOC(=O)c1cc(-c2ccccc2)n(Cc2cc(CC)no2)n1,2.08%
17,Cc1ccc(-n2nc3c(c2NC(=O)c2ccco2)CS(=O)(=O)C3)cc1,1.04%
18,Cc1ccc(S(=O)(=O)Nc2ccncc2)c(C)c1N(C)S(=O)(=O)c1ccc(Cl)cc1,3.66%
19,CCOC(=O)c1c(C)nc2c(c1-c1cc(OC)ccc1OC)C(=O)c1ccccc1-2,0.88%
20,CN(C)[C@@H]1CCC[C@@H]1OC(=O)C(c1ccccc1)c1ccccc1,1.33%
21,COc1ccc(C(=O)NCc2nnc(SCC(=O)Nc3cc(C)on3)o2)cc1OC,0.22%
22,Cc1ccccc1-c1cc2nc(C)c(C)c(=O)n2[nH]1,2.53%
23,Cc1cccnc1NC1CCCCC1,0.99%

row,SMILES,CPE inhibition
1,COc1ccc(NC(=O)COc2ccccc2C(=O)NCC(c2ccccc2)N(C)C)cc1Cl (configuration not stated),0.1%
2,O=C(/C=C/c1c(Cl)cccc1Cl)Nc1ccncc1,15.2%
3,CN(C)c1ccc(NC(=O)/C=C/c2ccccc2Cl)cc1,4.05%
4,CCCCNCc1cc(Br)c(OCC(=O)N2CCOCC2)c(OC)c1,0.24%
5,O=C(O)Cc1ccc(NC(=O)c2ccc3c(c2)C(=O)N(Cc2ccco2)C3=O)cc1,1.76%
6,O=C(Nc1ccc2c(c1)CCC2)C1CCCN(c2ncccn2)C1 (configuration not stated),-1.9%
7,Cc1cccc(-c2nc(CSCC(=O)N3CCN(Cc4ccc5c(c4)OCO5)CC3)c(C)o2)c1,4.52%
8,CCOc1ccc(NC(=NCc2ccc3c(c2)OCO3)SC2CC(=O)N(c3ccc(OCC)cc3)C2=O)cc1 (configuration not stated),2.56%
9,CCOc1ccc(NC(=NCc2ccc3c(c2)OCO3)SC2CC(=O)N(c3ccccc3)C2=O)cc1 (configuration not stated),1.98%
10,O=C1CC(SC(=NCc2ccc3c(c2)OCO3)Nc2ccccc2)C(=O)N1c1ccccc1 (configuration not stated),3.83%
11,O=C(O)c1ccc(N2C(=O)CC(SC(=NCc3ccc4c(c3)OCO4)Nc3ccccc3)C2=O)cc1 (configuration not stated),5.3%
12,COc1ccc(CN2C(=O)c3cccnc3C2=O)cc1S(=O)(=O)N(C)c1cccc(C)c1,1.8%
13,O=C(Nc1ccc(Cn2cccn2)cc1)c1ccc(COc2cccc(Br)c2)cc1,-0.58%
14,Cc1ccc(C(=O)NCC2CCCN2S(=O)(=O)c2cccs2)cc1C (configuration not stated),1.81%
15,CCCC(=O)Nc1cccc(-c2nc3cc(C)c(C)cc3o2)c1,1.54%
16,CCC(C)c1ccc2oc(-c3ccc(NC(=O)c4ncn[nH]4)cc3)nc2c1 (configuration not stated),9.89%
17,CCC(C)NCC(=O)Nc1ccc(-c2nc3cc(NC(=O)CNC(C)CC)ccc3o2)cc1 (configuration not stated),1.28%
18,Cc1ccc(-c2nc3cc(NC(=O)C(C)C)ccc3o2)cc1C,14.6%
19,Cc1ccc(-c2nc3cc(NC(=O)C(C)C)ccc3o2)cc1,4.38%
20,CCCC(=O)Nc1ccc(-c2nc3cc(C)ccc3o2)cc1,40.7%
21,Clc1ccc(CSc2ccc(-c3cccnc3)nn2)cc1,20.4%
22,Cc1c(C(=O)OCC(=O)Nc2c(C)n(C)n(-c3ccccc3)c2=O)oc2ccccc12,0.38%
23,Cc1cc(OCC(O)CN2CCCC2)cc(C)c1Cl (configuration not stated),-0.91%

row,SMILES,CPE inhibition
1,CC(C)n1c(SCC(=O)N2CCCC2)nc2c1c(=O)n(C)c(=O)n2C,-0.46%
2,CCCN(Cc1nnc(-c2ccccc2Cl)o1)C(=O)c1oc2ccccc2c1C,44%
3,O=C(c1ccccc1)c1cc([N+](=O)[O-])ccc1N1CCCC1,3.67%
4,S=c1nccc(-c2cccs2)[nH]1,5.75%
5,O=C1c2ccccc2NC2(CCCC2)N1N=C1CCCC1,2.08%
6,O=C1CC(NCc2ccccc2F)C(=O)N1c1ccccc1 (configuration not stated),0.44%
7,Cc1ccc(NC(=O)CCS(=O)(=O)c2cccc3nonc23)c(Cl)c1,0.71%
8,COC(=O)c1ccc(CSc2nc3ccccc3c(=O)n2CC(C)C)o1,4.85%
9,COC(=O)c1ccc(Cn2nnc3ccccc3c2=O)o1,4.91%
10,Cc1c(C)c2ccc(OCC(=O)Nc3nccs3)cc2oc1=O,20.3%
11,COc1ccc(OC)c(N(C(=O)c2ccco2)C(C(=O)NC2CCCC2)c2ccc(N3CCOCC3)cc2)c1 (configuration not stated),1.32%
12,COc1cc(/C=C2\SC(=S)N(NS(=O)(=O)c3ccccc3)C2=O)ccc1O,4.97%
13,CCOc1ccc(/C=C2\SC(=S)N(NS(=O)(=O)c3ccccc3)C2=O)cc1OC,2.94%
14,CN1CCN(C(=O)c2cc(Cl)cc(Cl)c2NC(=O)c2ccco2)CC1,0.57%
15,Cc1cc(NC(=O)c2cc3ccccc3o2)ccc1NC(=O)c1ccccc1,5.86%
16,O=C(Nc1ccc(NC(=O)c2cc3ccccc3o2)cc1)c1ccc2c(c1)OCCO2,6.03%
17,Cc1ccc(N(CC(=O)NCCc2ccc(F)cc2)S(=O)(=O)c2ccc(Cl)c([N+](=O)[O-])c2)c(C)c1,3.85%
18,Cc1cc(C)c2nc(N3CCC(C(=O)NCCCN4CCCCC4)CC3)sc2c1,21.9%
19,Cc1cccc(S(=O)(=O)Nc2ccc(-c3cn4ccccc4n3)cc2)c1,21%
20,COC(=O)Cn1c(=NC(=O)c2cccc(OC)c2)sc2cc(OC)ccc21,1.97%
21,Nc1c(C(=O)N/N=C/c2ccc(Cl)cc2)cnn1-c1ccccc1,0.12%
22,NNC(=O)c1cc(-c2ccccc2)sc1N,1.27%
23,CC(C)CCN1CCN(Cc2cccn2-c2nccs2)CC1CCO (configuration not stated),1.17%

row,SMILES,CPE inhibition
1,OCCC1CN(Cc2cccn2-c2nccs2)CCN1Cc1ccccc1 (configuration not stated),-1.03%
2,COc1ccc(Cn2nnnc2C(c2cccs2)N2CCOCC2)cc1 (configuration not stated),0.05%
3,CC(=O)Nc1ccc(NC(=O)c2c(C)nn(Cc3ccccc3)c2Cl)cc1,5.46%
4,Cc1nn(-c2ccccc2Cl)c(Cl)c1/C=N/Nc1cccc(C(=O)O)c1,3.47%
5,Cc1nn(-c2ccccc2Cl)c(Cl)c1/C=N/Nc1nc2ccccc2s1,4.62%
6,CCC(C(=O)Nc1c2c(nn1C(C)(C)C)CS(=O)(=O)C2)c1ccccc1 (configuration not stated),1.09%
7,Cn1ccnc1SCc1ccc(Cl)cc1Cl,1.17%
8,N#Cc1c(-c2ccccc2Cl)noc1/C=C/Nc1ccc(C(=O)O)cc1,2.42%
9,CN(C)/C=C/c1onc(-c2c(Cl)cccc2Cl)c1C#N,1.69%
10,O=C(c1ccccc1Sc1c(Cl)cccc1[N+](=O)[O-])N1CCOCC1,4.6%
11,COc1ccc(/C(C)=N/NC(=O)C2C3CCCCC32)c(OC)c1 (configuration not stated),-0.16%
12,CCc1ccc(OCC(=O)Nc2ccc3c(c2)OCCO3)cc1,0.88%
13,Cc1ccc2c(c1)cc(CN(Cc1cccs1)C(=O)c1ccco1)c1nnnn12,4.88%
14,Cc1ccc2c(c1)cc(CN(Cc1ccco1)C(=O)N1CCOCC1)c1nnnn12,-0.68%
15,O=C(c1ccc(Cl)c(S(=O)(=O)N2CCCC2)c1)N1CCOCC1,4.9%
16,O=c1[nH]c(CNCc2cccnc2)nc2ccccc12,1.68%
17,CCC1C(=O)n2nc(-c3ccccc3)cc2N=C1C (configuration not stated),0.9%
18,Cc1cc(NC(=O)COC(=O)c2cc(S(=O)(=O)N(C)c3ccccc3)ccc2Cl)no1,0.4%
19,Cc1cc(NC(=O)c2c(Cl)cccc2Cl)no1,-0.16%
20,Cc1cc(NC(=O)COC(=O)c2oc3c(Cl)cccc3c2C)no1,2.63%
21,Cc1cc(NC(=O)COc2ccc(N(C)S(=O)(=O)c3ccccc3)cc2)no1,0.18%
22,Cc1cc(NC(=O)COC(=O)c2ccc(NS(=O)(=O)c3ccc(C)c(C)c3)cc2)no1,0.64%
23,Cc1cccc(NS(=O)(=O)c2cc(C(=O)OCC(=O)Nc3cc(C)on3)ccc2C)c1,-0.1%
